From PubChem BioAssay AID1159580 (chemical genetic matrix, 2015)
Screen size: about 5,500 compounds; about 2,000 (36%) were called active. Inconclusive results (about 18%) are left out. Cut-off read from the data, not from the text of the source: active = normalized growth mostly below about 0.91 (no sharp cut-off); inconclusive = no clear call, values can overlap the other calls; inactive = mostly above about 0.92. Some of the results follow.

Test: chemical genetic growth profiling, strain panel (AID 1159580);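 note: tested at 20 µM; growth read once vehicle control cultures reached saturation at 30 °C; 1 = growth at the plate median or of vehicle wells; lower values mean less growth of the strain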
Conditions: growth OD

Measured: normalized growth

CCCCc1nc(Cl)c(CO)n1Cc1ccc(-c2ccccc2-c2nn[nH]n2)cc1
inactive: S. cerevisiae deletion strains, locus YJR075W, strain HOC1, active compounds read low 0.999 | S. cerevisiae deletion strains, locus YKL009W, strain mrt4, active compounds read low 0.985 | S. cerevisiae deletion strains, locus YKL068W, active compounds read low 0.997 | S. cerevisiae deletion strains, locus YKL085W, strain MDH1 (second series), active compounds read low 0.992 | S. cerevisiae deletion strains, locus YKL085W, strain MDH1, active compounds read low 0.992 | S. cerevisiae deletion strains, locus YKL160W, strain elf1, active compounds read low 0.991 | S. cerevisiae deletion strains, locus YKL190W, strain CNB1, active compounds read low 1.01 | S. cerevisiae deletion strains, locus YKR001C, strain vps1, active compounds read low 0.99 | S. cerevisiae deletion strains, locus YKR026C, strain gcn3, active compounds read low 0.988 | S. cerevisiae deletion strains, locus YKR091W, strain srl3, active compounds read low 0.991 | S. cerevisiae deletion strains, locus YLL001W, strain dnm1, active compounds read low 0.98 | S. cerevisiae deletion strains, locus YLL026W, active compounds read low 0.992 | S. cerevisiae deletion strains, locus YLL041C, strain sdh2, active compounds read low 0.992 | S. cerevisiae deletion strains, locus YLR027C, strain aat2, active compounds read low 0.993 | S. cerevisiae deletion strains, locus YLR039C, strain RIC1, active compounds read low 1.02 | S. cerevisiae deletion strains, locus YLR058C, strain SHM2, active compounds read low 0.997 | S. cerevisiae deletion strains, locus YLR102C, strain apc9, active compounds read low 0.994 | S. cerevisiae deletion strains, locus YLR113W, strain HOG1, active compounds read low 1.01 | S. cerevisiae deletion strains, locus YLR221C, strain rsa3, active compounds read low 0.987 | S. cerevisiae deletion strains, locus YLR258W, strain gsy2, active compounds read low 0.998 | S. cerevisiae deletion strains, locus YLR262C, strain YPT6 (second series), active compounds read low 0.995 | S. cerevisiae deletion strains, locus YLR262C, strain YPT6, active compounds read low 1.04 | S. cerevisiae deletion strains, locus YLR268W, strain sec22, active compounds read low 0.999 | S. cerevisiae deletion strains, locus YLR320W, strain mms22, active compounds read low 0.985 | S. cerevisiae deletion strains, locus YLR330W, strain CHS5, active compounds read low 1.01 | S. cerevisiae deletion strains, locus YLR342W, strain FKS1 (second series), active compounds read low 0.997 | S. cerevisiae deletion strains, locus YLR342W, strain FKS1, active compounds read low 1.01 | S. cerevisiae deletion strains, locus YLR357W, strain rsc2, active compounds read low 0.993 | S. cerevisiae deletion strains, locus YLR370C, strain arc18, active compounds read low 0.987 | S. cerevisiae deletion strains, locus YLR371W, strain rom2, active compounds read low 0.997 | S. cerevisiae deletion strains, locus YLR384C, strain iki3, active compounds read low 0.974 | S. cerevisiae deletion strains, locus YLR418C, strain cdc73, active compounds read low 1 | S. cerevisiae deletion strains, locus YML016C, strain PPZ1, active compounds read low 1 | S. cerevisiae deletion strains, locus YML032C, strain rad52, active compounds read low 1 | S. cerevisiae deletion strains, locus YML120C, strain ndi1, active compounds read low 0.981 | S. cerevisiae deletion strains, locus YML124C, strain tub3, active compounds read low 0.997 | S. cerevisiae deletion strains, locus YMR058W, strain fet3, active compounds read low 1 | S. cerevisiae deletion strains, locus YMR078C, strain ctf18, active compounds read low 0.999 | S. cerevisiae deletion strains, locus YMR125W, strain sto1, active compounds read low 0.982 | S. cerevisiae deletion strains, locus YMR129W, active compounds read low 0.994 | S. cerevisiae deletion strains, locus YMR205C, strain PFK2, active compounds read low 0.998 | S. cerevisiae deletion strains, locus YMR223W, strain ubp8, active compounds read low 1 | S. cerevisiae deletion strains, locus YMR231W, strain pep5, active compounds read low 0.982 | S. cerevisiae deletion strains, locus YMR263W, strain SAP30, active compounds read low 1.02 | S. cerevisiae deletion strains, locus YMR307W, strain GAS1, active compounds read low 0.911 | S. cerevisiae deletion strains, locus YNL067W, strain RPL9B, active compounds read low 1.02 | S. cerevisiae deletion strains, locus YNL071W, strain lat1, active compounds read low 1 | S. cerevisiae deletion strains, locus YNL128W, strain TEP1, active compounds read low 1.01 | S. cerevisiae deletion strains, locus YNL153C, strain GIM3, active compounds read low 1.01 | S. cerevisiae deletion strains, locus YNL183C, strain NPR1, active compounds read low 1.01 | S. cerevisiae deletion strains, locus YNL209W, strain ssb2, active compounds read low 0.979 | S. cerevisiae deletion strains, locus YNL233W, strain BNI4, active compounds read low 1.02 | S. cerevisiae deletion strains, locus YNL248C, strain rpa49, active compounds read low 0.996 | S. cerevisiae deletion strains, locus YNL250W, strain rad50, active compounds read low 0.993 | S. cerevisiae deletion strains, locus YNL271C, strain bni1, active compounds read low 0.995 | S. cerevisiae deletion strains, locus YNL298W, strain CLA4, active compounds read low 0.989 | S. cerevisiae deletion strains, locus YNL307C, strain MCK1, active compounds read low 1.02 | S. cerevisiae deletion strains, locus YNL322C, strain KRE1 (second series), active compounds read low 0.971 | S. cerevisiae deletion strains, locus YNL322C, strain KRE1, active compounds read low 1.01 | S. cerevisiae deletion strains, locus YNR049C, strain mso1, active compounds read low 0.985 | S. cerevisiae deletion strains, locus YNR052C, strain pop2, active compounds read low 0.99 | S. cerevisiae deletion strains, locus YOL006C, strain TOP1, active compounds read low 1.04 | S. cerevisiae deletion strains, locus YOL012C, strain htz1 0.901 | S. cerevisiae deletion strains, locus YOL147C, strain pex11, active compounds read low 1 | S. cerevisiae deletion strains, locus YOR001W, strain rrp6, active compounds read low 0.978 | S. cerevisiae deletion strains, locus YOR061W, strain CKA2, active compounds read low 1.01 | S. cerevisiae deletion strains, locus YOR069W, strain VPS5, active compounds read low 1 | S. cerevisiae deletion strains, locus YOR070C, strain gyp1, active compounds read low 0.986 | S. cerevisiae deletion strains, locus YOR080W, strain dia2, active compounds read low 0.978 | S. cerevisiae deletion strains, locus YOR083W, strain WHI5, active compounds read low 0.981 | S. cerevisiae deletion strains, locus YOR106W, strain vam3, active compounds read low 1 | S. cerevisiae deletion strains, locus YOR136W, strain idh2, active compounds read low 1 | S. cerevisiae deletion strains, locus YOR144C, strain elg1, active compounds read low 1 | S. cerevisiae deletion strains, locus YOR184W, strain ser1, active compounds read low 1 | S. cerevisiae deletion strains, locus YOR231W, strain MKK1, active compounds read low 0.965 | S. cerevisiae deletion strains, locus YOR265W, strain rbl2, active compounds read low 0.999 | S. cerevisiae deletion strains, locus YOR270C, strain vph1, active compounds read low 0.97 | S. cerevisiae deletion strains, locus YOR290C, strain snf2, active compounds read low 1 | S. cerevisiae deletion strains, locus YOR316C, strain cot1, active compounds read low 0.999 | S. cerevisiae deletion strains, locus YPL051W, strain arl3, active compounds read low 0.99 | S. cerevisiae deletion strains, locus YPL055C, strain LGE1, active compounds read low 1.01 | S. cerevisiae deletion strains, locus YPL078C, strain atp4, active compounds read low 0.985 | S. cerevisiae deletion strains, locus YPL106C, strain sse1, active compounds read low 0.964 | S. cerevisiae deletion strains, locus YPL240C, strain hsp82, active compounds read low 1.02 | S. cerevisiae deletion strains, locus YPL241C, strain CIN2, active compounds read low 1.01 | S. cerevisiae deletion strains, locus YPL256C, strain CLN2, active compounds read low 0.967 | S. cerevisiae deletion strains, locus YPR119W, strain clb2, active compounds read low 0.995 | S. cerevisiae deletion strains, locus YPR141C, strain kar3, active compounds read low 1 | S. cerevisiae deletion strains, locus YPR163C, strain tif3, active compounds read low 1.01 | S. cerevisiae deletion strains, locus YPR167C, strain met16, active compounds read low 0.998 | S. cerevisiae deletion strains, strain wtn01, active compounds read low 0.989 | S. cerevisiae strains, strain wild type, active compounds read low 1.01
